# The list is not random: actives were taken first. Their share in the collection is about 6.3%.
# NADH coupling: inhibitors of PK/LDH coupling enzymes, profiling panel, artefact control, biochemical, MLSMR library | coupled PK/LDH NADH assays, four targets | IC50, µM (top dose mostly 10 µM), for the others: at the top dose inhibition | actives 0.02% (n = 65,000) | AID 774, 2007;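 active = single-dose screening hits from any of four coupled enzyme assays that gave an IC50 when retested across doses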;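 note: the DPM-DC format reads NADH fluorescence rather than 340 nm absorbance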
# DPM-DC inhibit: S. pneumoniae DPM-DC inhibitors, primary screen, biochemical, PK/LDH-coupled NADH fluorescence | diphosphomevalonate decarboxylase (Streptococcus pneumoniae D39) | purified DPM-DC | calls only at 10 µM | actives 0.49% (n = 65,000) | AID 556, 2006;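 active = the 320 compounds with the highest percent inhibition in the single-dose primary screen, excluding strongly autofluorescent ones, cut at about 32% in these data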;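 note: kinetic rate of NADH fluorescence loss reporting ADP formed by the decarboxylase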
# Autofluor 339: intrinsic fluorescence of library compounds, ex339/em460 – biochemical, MLSMR library, data from DPM-DC assay, artefact control, profiling panel | actives 5.5% (n = 65,000) | compound autofluorescence, ex339/em460 nm, NADH buffer; active compounds read high; 1 = no-compound wells, NADH background | fluorescence fold increase at 10 µM;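 active = at 10 µM, mean starting fluorescence two-fold or more over control wells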;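 note: signal is the first read of a kinetic run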
# Spn MK inh: S. pneumoniae MK inhibitors, primary screen, biochemical, PK/LDH-coupled NADH absorbance; mevalonate kinase [Streptococcus pneumoniae D39]; purified MK, PK/LDH-coupled NADH absorbance 340 nm; inhibition, % at 10 µM; actives 0.48% (n = 65,000);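 active = ranked among the strongest by inhibition in the single 10 µM screen, a fixed top-ranked set picked for dose follow-up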
# Spn PMK inh: S. pneumoniae PMK inhibitors, primary screen, biochemical, mevalonate pathway, pilot trial included | AID 539, 2006 | actives 0.49% (n = 65,000) | inhibition, % at 10 µM | purified PMK, PK/LDH-coupled NADH absorbance 340 nm | phosphomevalonate kinase (Streptococcus pneumoniae D39);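 active = top-ranked compounds by inhibition in the single 10 µM screen, taking a fixed number of the strongest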;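 note: 0% = full reaction with DMSO carrier and 100% = background rate without enzyme reaction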
# A340 absorber: compound light absorbance at 340 nm, profiling panel, artefact control, biochemical, MLSMR library, data from PS, PMK, MK assays; compound absorbance at 340 nm, fold over control; fold change at 10 µM; 65,000 tested, under 10 active;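 active = at 10 µM dose, initial 340 nm absorbance at least 2 fold that of control wells; inactive = change under 2 fold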;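 note: initial absorbance extrapolated from kinetic A340 decline of NADH oxidation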
# * hit, by the source's call; i = inactive; / = no result shown; + = active, no number.
SMILES,NADH coupling,DPM-DC inhibit,Autofluor 339,Spn MK inh,Spn PMK inh,A340 absorber
CCS(=O)(=O)N1CCCC(C(=O)N2CCC3(CC2)OCCO3)C1 (stereo not given),1.0%,i,1.14,1.0,2.0,1.02
CCOC(=O)c1c(N)n(Cc2ccc(OC)cc2)c2nc3ccccc3nc12,5.0%,/,3.89*,6.0,4.0,1
CC1(C)CC(=O)C=C(NCCN2CCN(C(=O)Cc3ccc(Cl)cc3)CC2)C1,3.0%,i,1.04,8.0,7.0,0.97
CCCCSP1(=S)NCCCN1,5.0%,i,1.02,6.0,9.0,0.96
CCCNC(=O)c1c(N)n(Cc2ccc3c(c2)OCO3)c2nc3ccccc3nc12,3.0%,/,2.15*,8.0,14.0,0.99
Nc1c(C(=O)NCc2ccco2)c2nc3ccccc3nc2n1CCN1CCCCC1,3.0%,/,2.29*,1.0,4.0,1.05
C=CCn1c(O)c(C(CC)=NCc2cc(OC)cc(OC)c2)c(=O)[nH]c1=O,4.0%,i,1.1,2.0,10.0,0.98
Cc1nn(Cc2ccccc2Cl)c(Cl)c1C(=O)OCC(=O)NCc1ccco1,1.0%,i,1.06,6.0,0.0,0.99
O=c1[nH]c(=O)n(Cc2ccc(F)cc2)c(O)c1C=NCCCN1CCOCC1,3.0%,i,1.06,11.0,14.0,0.98
CC(=Nc1ccc2c(c1)CCC2)c1c(O)n(C)c(=O)n(C)c1=O,1.0%,i,1.15,0.0,3.0,1.08
CCn1nc(-c2ccccc2)nc2c(=O)n(C)c(=O)nc1-2,32.8µM*,+,0.67,11.0,11.0,0.8
COCCCNC(=O)c1c(NC(=O)c2ccco2)n(Cc2ccccc2)c2nc3ccccc3nc12,9.0%,/,3.82*,7.0,11.0,1.1
COC(=O)c1ccccc1OP1(=O)COc2ccccc2OC1,5.0%,i,1.14,9.0,5.0,1
COc1ccc(C2=NCC(=O)N(CC(=O)NCc3ccco3)c3sc4c(c32)CCCC4)cc1OC,5.0%,i,1.01,0.0,15.0,1
CCOC(=O)c1c(-c2ccc(OC)cc2)oc2ccc(OC(=O)N(C)C)cc12,6.0%,/,3.78*,1.0,11.0,1.08
O=C(CN1CCOCC1)c1ccc2cc[nH]c2c1,4.0%,/,2.14*,0.0,8.0,1.09
COc1cc(C)c(CN2CCN(c3ccccc3)CC2)cc1C,19.0%,i,1.07,49.0*,8.0,1.05
COCCCn1c(N)c(C(=O)OCCOC)c2nc3ccccc3nc21,13.0%,/,3.84*,11.0,14.0,1.1
Nc1c(C(=O)OCC2CCCO2)c2nc3ccccc3nc2n1Cc1cccs1 (stereo not given),8.0%,/,2.09*,0.0,15.0,1.08
CN1C[C@H](CNC(=O)OCc2ccccc2)C[C@@H]2c3cccc4c3c(cn4C)C[C@H]21,3.0%,i,1.13,6.0,5.0,0.98
CC(C)OCCCNC(=O)c1c(N)n(Cc2cccs2)c2nc3ccccc3nc12,1.0%,/,3.04*,0.0,6.0,1.02
CCOC(=O)c1c(N)n(CCCOC(=O)c2ccco2)c2nc3ccccc3nc12,11.0%,/,4.01*,9.0,13.0,1.11
Oc1ccc(Br)cc1CN1CCN(c2ccccc2)CC1,1.0%,i,1.08,3.0,0.0,1.03
O=C(O)C1(c2ccc(Cl)cc2)CCC1,1.0%,i,1.05,6.0,0.0,0.99
CC(c1ccc(F)cc1)n1cc(C(=O)NCc2ccc3c(c2)OCO3)nn1 (stereo not given),2.0%,i,1.11,5.0,0.0,1.07
SMILES,NADH coupling,DPM-DC inhibit,Autofluor 339,Spn MK inh,Spn PMK inh,A340 absorber
CCCOC(=O)COc1cc(C)cc2oc(=O)c3c(c12)CCC3,6.0%,/,2.22*,5.0,6.0,1.03
COc1cc(CN2CCN(c3cc(C)ccc3C)CC2)ccc1O,10.0%,i,1.07,22.0,7.0,1.06
CN1CC=C2C(C#N)=C(N)C(C#N)(C#N)C(c3ccncc3)C2C1 (stereo not given),4.0%,i,2.01*,0.0,0.0,1.07
CCOC(=O)c1c(C)n(CCOC)c2ccc(O)cc12,1.0%,i,1.15,0.0,2.0,1.02
COc1ccc(Cn2c(N)c(C(=O)NCc3ccco3)c3nc4ccccc4nc32)cc1OC,7.0%,/,3.66*,7.0,6.0,1.02
Cc1nn(CCC#N)c2c1P(=S)(N1CCCC1)OC(c1ccc(F)cc1)=N2 (stereo not given),5.0%,i,1,4.0,11.0,1.03
Cc1ccc(Cl)cc1N1CCN(CCN)CC1,6.0%,i,0.99,8.0,10.0,1
CC(=O)c1c(C)n(CC2CCCO2)c2ccc(O)cc12 (stereo not given),6.0%,i,1.07,9.0,9.0,1.08
COC(=O)c1c(N)n(Cc2ccc(OC)cc2)c2nc3ccccc3nc12,3.0%,/,3.71*,5.0,1.0,1.05
Cc1cc(OCC(=O)Nc2c(C)n(C)n(-c3ccccc3)c2=O)c2c3c(c(=O)oc2c1)CCC3,7.0%,i,2.14*,2.0,10.0,1.1
Nc1c(C(=O)NC2CCCC2)c2nc3ccccc3nc2n1CC1CCCO1 (stereo not given),11.0%,/,3.73*,11.0,11.0,1.03
COc1ccc(-c2cc(C(F)(F)F)n3nc(C(=O)N4CCC5(CC4)OCCO5)cc3n2)cc1OC,23.0%,+,1.64,5.0,9.0,1.21
COc1ccccc1N1CCN(Cc2ccc(Br)s2)CC1,12.0%,i,1.1,36.0,0.0,1.07
CC[C@@H](CO)NC(=O)[C@@H]1C=C2c3cccc4c3c(cn4C)C[C@H]2N(C)C1,4.0%,/,2.46*,7.0,3.0,1
CC(C)(C)n1c(O)c(C=Nc2ccc3c(c2)CCC3)c(=O)[nH]c1=O,12.0%,i,2.07*,0.0,10.0,1.14
CCCCNC(=O)c1c(N)n(CCCOC)c2nc3ccccc3nc12,1.0%,/,2.42*,3.0,0.0,1.02
O=c1[nH]c(=O)n(CCc2ccc(F)cc2)c(O)c1C=NCCCn1ccnc1,2.0%,i,1.03,9.0,10.0,0.99
COCCOC(=O)c1c(N)n(Cc2ccc(OC)cc2)c2nc3ccccc3nc12,9.0%,/,3.89*,8.0,10.0,1.08
COc1ccc(S(=O)(=O)NC(CC(=O)N2CCC3(CC2)OCCO3)c2ccco2)cc1 (stereo not given),1.0%,i,1.01,5.0,0.0,1.01
CC(C)OC(=O)c1c(N)n(Cc2ccco2)c2nc3ccccc3nc12,16.0%,/,2.28*,5.0,27.0,1.09
Cc1cc(OCC(=O)O)c2c3c(c(=O)oc2c1)CCCC3,3.0%,/,2.45*,8.0,1.0,1.02

# Assay outcomes: PubChem BioAssay, SRMLSC
